# Assay results published in paper PMC11062922 (Nature Chemical Biology, 2023).
# Columns and labels:
# [1] = test system: CDK7; set-up: species or system human, MV4-11 + K-562 + COLO205 + SK-N-BE2 + OVCAR-8; settings: read-out: apparent Kd; compound concentrations: 100 nM and 1000 nM (sheet 'Samples'), CATDS: 4.9338137384748702E-2; n = 1
# [2] = test system: ERCC2; set-up: species or system human, MV4-11 + K-562 + COLO205 + SK-N-BE2 + OVCAR-8; settings: read-out: apparent Kd; compound concentrations: 100 nM and 1000 nM (sheet 'Samples'), CATDS: 5.1368063894958502E-2; n = 1
# [3] = test system: FER; set-up: species or system human, MV4-11 + K-562 + COLO205 + SK-N-BE2 + OVCAR-8; settings: read-out: apparent Kd; compound concentrations: 100 nM and 1000 nM (sheet 'Samples'), CATDS: 5.6215291988472402E-2; n = 1
# [4] = test system: GAK; set-up: species or system human, MV4-11 + K-562 + COLO205 + SK-N-BE2 + OVCAR-8; settings: read-out: apparent Kd; compound concentrations: 100 nM and 1000 nM (sheet 'Samples'), CATDS: 4.9289180471638903E-2; n = 1
# [5] = test system: MAPK10; set-up: species or system human, MV4-11 + K-562 + COLO205 + SK-N-BE2 + OVCAR-8; settings: read-out: apparent Kd; compound concentrations: 100 nM and 1000 nM (sheet 'Samples'), CATDS: 5.8204150926545503E-2; n = 1
# [6] = test system: MAPK14; set-up: species or system human, MV4-11 + K-562 + COLO205 + SK-N-BE2 + OVCAR-8; settings: read-out: apparent Kd; compound concentrations: 100 nM and 1000 nM (sheet 'Samples'), CATDS: 6.3546758887955801E-2; n = 1
# [7] = test system: MAPK9; set-up: species or system human, MV4-11 + K-562 + COLO205 + SK-N-BE2 + OVCAR-8; settings: read-out: apparent Kd; compound concentrations: 100 nM and 1000 nM (sheet 'Samples'), CATDS: 5.1291573819888199E-2; n = 1
# [8] = test system: MAPKAPK2; set-up: species or system human, MV4-11 + K-562 + COLO205 + SK-N-BE2 + OVCAR-8; settings: read-out: apparent Kd; compound concentrations: 100 nM and 1000 nM (sheet 'Samples'), CATDS: 6.9359248510779001E-2; n = 1
# [9] = test system: NLK; set-up: species or system human, MV4-11 + K-562 + COLO205 + SK-N-BE2 + OVCAR-8; settings: read-out: apparent Kd; compound concentrations: 100 nM and 1000 nM (sheet 'Samples'), CATDS: 0.64871625608349803; n = 1
# [10] = test system: PAK4; set-up: species or system human, MV4-11 + K-562 + COLO205 + SK-N-BE2 + OVCAR-8; settings: read-out: apparent Kd; compound concentrations: 100 nM and 1000 nM (sheet 'Samples'), CATDS: 5.1367607354333399E-2; n = 1
# [11] = test system: PIP4K2C; set-up: species or system human, MV4-11 + K-562 + COLO205 + SK-N-BE2 + OVCAR-8; settings: read-out: apparent Kd; compound concentrations: 100 nM and 1000 nM (sheet 'Samples'), CATDS: 6.1444231758823603E-2; n = 1
# [12] = test system: PTK2B; set-up: species or system human, MV4-11 + K-562 + COLO205 + SK-N-BE2 + OVCAR-8; settings: read-out: apparent Kd; compound concentrations: 100 nM and 1000 nM (sheet 'Samples'), CATDS: 5.2093058874082297E-2; n = 1
# [13] = target: Q6ZSR9 (human, UniProt Q6ZSR9); set-up: species or system MV4-11 + K-562 + COLO205 + SK-N-BE2 + OVCAR-8; settings: read-out: apparent Kd; compound concentrations: 100 nM and 1000 nM (sheet 'Samples'), CATDS: 4.2380052385305601E-2; n = 1
# [14] = test system: SIK2; set-up: species or system human, MV4-11 + K-562 + COLO205 + SK-N-BE2 + OVCAR-8; settings: read-out: apparent Kd; compound concentrations: 100 nM and 1000 nM (sheet 'Samples'), CATDS: 4.6797026760186898E-2; n = 1
# [15] = test system: STK3; set-up: species or system human, MV4-11 + K-562 + COLO205 + SK-N-BE2 + OVCAR-8; settings: read-out: apparent Kd; compound concentrations: 100 nM and 1000 nM (sheet 'Samples'), CATDS: 4.17809647402431E-2; n = 1
# [16] = test system: STK4; set-up: species or system human, MV4-11 + K-562 + COLO205 + SK-N-BE2 + OVCAR-8; settings: read-out: apparent Kd; compound concentrations: 100 nM and 1000 nM (sheet 'Samples'), CATDS: 4.6786088352923701E-2; n = 1
# [17] = test system: TNK1; set-up: species or system human, MV4-11 + K-562 + COLO205 + SK-N-BE2 + OVCAR-8; settings: read-out: apparent Kd; compound concentrations: 100 nM and 1000 nM (sheet 'Samples'), CATDS: 5.4278066670988299E-2; n = 1
# [18] = test system: TNK2; set-up: species or system human, MV4-11 + K-562 + COLO205 + SK-N-BE2 + OVCAR-8; settings: read-out: apparent Kd; compound concentrations: 100 nM and 1000 nM (sheet 'Samples'), CATDS: 7.0528629271619694E-2; n = 1
# [19] = test system: CDK6; set-up: species or system human, MV4-11 + K-562 + COLO205 + SK-N-BE2 + OVCAR-8; settings: read-out: apparent Kd; compound concentrations: 100 nM and 1000 nM (sheet 'Samples'), CATDS: 0.35534490355550902; n = 1
# [20] = test system: EGFR; set-up: species or system human, MV4-11 + K-562 + COLO205 + SK-N-BE2 + OVCAR-8; settings: read-out: apparent Kd; compound concentrations: 100 nM and 1000 nM (sheet 'Samples'), CATDS: 0.84328926118449798; n = 1
# Sequence of Q6ZSR9 (Q6ZSR9 whole entry, looked up): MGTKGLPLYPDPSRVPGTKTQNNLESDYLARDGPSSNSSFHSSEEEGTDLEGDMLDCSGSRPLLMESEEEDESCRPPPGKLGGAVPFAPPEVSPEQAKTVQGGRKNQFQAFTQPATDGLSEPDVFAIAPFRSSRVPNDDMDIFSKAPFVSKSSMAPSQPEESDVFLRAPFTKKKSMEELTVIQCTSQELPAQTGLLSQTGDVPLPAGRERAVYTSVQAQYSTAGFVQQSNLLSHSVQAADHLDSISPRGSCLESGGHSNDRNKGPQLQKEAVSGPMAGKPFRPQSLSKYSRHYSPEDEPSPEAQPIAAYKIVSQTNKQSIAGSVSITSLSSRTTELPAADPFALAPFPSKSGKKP
SMILES,potency estimated from few doses [1] [nM],potency estimated from few doses [2] [nM],potency estimated from few doses [3] [nM],potency estimated from few doses [4] [nM],potency estimated from few doses [5] [nM],potency estimated from few doses [6] [nM],potency estimated from few doses [7] [nM],potency estimated from few doses [8] [nM],potency estimated from few doses [9] [nM],potency estimated from few doses [10] [nM],potency estimated from few doses [11] [nM],potency estimated from few doses [12] [nM],potency estimated from few doses [13] [nM],potency estimated from few doses [14] [nM],potency estimated from few doses [15] [nM],potency estimated from few doses [16] [nM],potency estimated from few doses [17] [nM],potency estimated from few doses [18] [nM],potency estimated from few doses [19] [nM],potency estimated from few doses [20] [nM]
Cl.Cn1c(=O)c(Oc2cccc(F)c2)cc2cnc(NC3CCOCC3)nc21 [RO3304774-001],1360,1240,1010,1370,939,786,1240,665,17.9,1240,840,1200,2060,1560,2160,1560,1090,645,,
CNC(=O)c1cccc(C#Cc2cncnc2Nc2ccc(OCc3cccc(F)c3)c(Cl)c2)c1 [GW772405X],,,,,,,,,,,,,,,,,,,1780,182
